# Bioassay records (PubChem)
# In the library only some 3.7% were active in any assay of this set; here they are far more common.
# TbPYK inhibitor – blocks Trypanosoma brucei pyruvate kinase. 410,000 tested, 0.12% active. Potency, µM (series often up to 76.8 µM), hits mostly inhibitors. TbPYK enzyme, Kinase-Glo Plus ATP luminescence, 45 min. AID 624173. Q57TT1; note: nearly all actives have a fitted effect of over 50% in size
#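 Enzyme and substrate buffer are dispensed first and compound is pin-transferred. ADP at 130 uM final then starts the reaction, which runs 45 min at room temperature. Detection reagent is added for 10 min before luminescence is imaged.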
# RE007 growth inh – less growth of the S. pombe RE007 Vpr strain; S. pombe RE007 Vpr strain, BacTiter-Glo ATP luminescence, 24 h; 360,000 tested, 0.21% active; Potency, µM (top dose mostly 92.2 µM), usual class: inhibitors; active = well fitted falling curve with a large enough effect; inconclusive = small, poorly fitted or top-dose-only effect; inactive = no such curve, though single readings can be large or run the other way; note: nearly all actives have a fitted effect of over 50% in size
#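 Fission yeast strain RE007, carrying one chromosomally integrated HIV-1 vpr copy, was seeded at OD 0.01 in PMG+AL medium with 23 nL pinned compound. After 24 h at 30 °C and 99% humidity, viability was read by BacTiter-Glo luminescence.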
# FMDV antiviral – antivirals against foot and mouth disease virus; FMDV antiviral cell-based qHTS; Potency, µM (top dose mostly 57.9 µM), most hits filed as inhibitors; 410,000 tested, 1.2% active; AID 1159524; calls by dose curve; tested in HEK293T cells; note: read-out not given here; nearly all actives have a fitted effect of over 45% in size
# Sm TGR inh – S. mansoni TGR enzyme inhibition. Q962Y6. 360,000 tested, 3% active. Potency, µM (doses to about 114 µM), hits mostly inhibitors. purified TGR, DTNB reduction, TNB absorbance 405 nm; note: nearly all actives have a fitted effect of over 60% in size
#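 First, TGR (20 nM dispensed) and NADPH were mixed with compound. Second, a 15 min room-temperature incubation followed. Third, further NADPH and then DTNB were added to start the reaction. Finally, TNB absorbance was monitored kinetically.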
# Numbers stand for hits; . = inactive; ? = inconclusive; / = no result given; ! = not active in a repeat. Unless noted, calls come from the whole dose curve; as a rule, active = well fitted curve in the direction sought with a large enough effect; inconclusive = small, poorly fitted or top-dose-only effect, or another doubt; inactive = no such curve, though single readings can be large; an effect the other way counts as inactive or inconclusive.
SMILES,TbPYK inhibitor,RE007 growth inh,FMDV antiviral,Sm TGR inh
O=C(CSc1nnc(-c2ccncc2)n1Cc1ccco1)Nc1cccc(O)c1,.,.,.,.
CCCc1ccc(OCc2ccc(C(=O)O)o2)c(OC)c1,.,.,.,.
CCOc1ccc(CC(=O)NNC(=O)/C=C/C(=O)O)cc1,.,.,.,18µM
Cc1[nH]n(-c2ccccc2)c(=O)c1C(c1ccc(O)c([N+](=O)[O-])c1)c1c(C)[nH]n(-c2ccccc2)c1=O,.,.,.,/
COc1ccc(OC)c(CNC(=O)C2CCN(S(=O)(=O)N3CCCC3)CC2)c1,.,.,/,79µM
Cc1cccc(CSc2ncc(Cl)c(C(=O)Nc3nc4ccc(F)cc4s3)n2)c1,.,/,.,.
O=C(c1ccc(CSc2nc3ccncc3n2Cc2ccc(F)cc2)cc1)N1CCCCCC1,.,/,.,.
CSc1ncc(Cl)c(C(=O)Nc2nnc(SC/C=C/c3ccccc3)s2)n1,.,.,.,.
CCOc1ccc(C(=O)Cc2ccccc2)cc1,.,.,.,/
CCc1noc(C)c1C(=O)Nc1ccc(Cl)c(S(=O)(=O)N2CCCCC2)c1,.,.,22.4µM,.
Cc1ccc(NC(=O)C2C3C=CC(O3)C2C(=O)O)c(C)c1 (configuration not stated),.,.,.,35µM
O=C1/C(=C/N(C(=O)c2ccco2)c2ccc(Br)cc2)Sc2ccccc21,.,.,11.2µM,12.6µM
CCc1ccccc1NC(=O)N1CCN(c2nnc(C)c3c(C)n(-c4ccccc4)nc23)CC1,.,/,.,.
CSC(SC)=C(C#N)C(=O)c1ccccc1,.,.,16µM,11µM
Cc1ccc(NC(=O)c2cc(-c3ccc(C)o3)nc3ccccc23)cc1,?,25µM,/,25µM
CCc1nc2c(OCC=C(C)C)cccn2c1N(C)C(=O)c1ccc(OC)cc1,.,.,?,/
COc1ccccc1-c1n[nH]c(=S)n1Cc1ccccc1,?,.,.,.
CCC(c1nnnn1Cc1ccco1)N(CCN1CCOCC1)Cc1cc2cc(C)ccc2[nH]c1=O (configuration not stated),.,.,.,45µM
Cc1cccc2nc(CNC(=O)CN3Cc4ccccc4OC(c4ccccc4F)C3)cn12 (configuration not stated),/,/,.,/
CCc1ccc2[nH]c(=O)c(CN(Cc3ccccc3OC)Cc3nnnn3Cc3ccco3)cc2c1,.,.,?,?
COc1ccc(OC)c(-n2c3c(cc(-c4nc(-c5ccc(Cl)cc5)cs4)c2=O)C(=O)CC(C)(C)C3)c1,.,/,.,.
CN(C)S(=O)(=O)c1ccc(/C(O)=C2/C(=O)C(=O)N(Cc3cccnc3)C2c2ccncc2)cc1 (configuration not stated),.,.,.,?
Cc1ccc(N2C(=O)CC(Sc3ncn[nH]3)C2=O)cc1C (configuration not stated),.,?,.,0.32µM
O=C(CC(c1ccccc1)C1CCCCC1=O)c1ccco1 (configuration not stated),.,.,.,?
COC1=C(Br)C(=O)c2ncccc2C1=O,.,?,35µM,/
SMILES,TbPYK inhibitor,RE007 growth inh,FMDV antiviral,Sm TGR inh
CC(C)(C)C1CCc2sc(C(=O)NNC(=O)CCl)cc2C1 (configuration not stated),.,.,.,11µM
Cc1ccccc1C(=O)NCC(=O)Nc1ccc(C)c(S(=O)(=O)N2CCCCCC2)c1,.,.,35.5µM,.
O=C1CC(N2CCN(c3ccccc3Cl)CC2)C(=O)N1c1ccccc1 (configuration not stated),.,?,.,45µM
Cc1c(NS(=O)(=O)c2ccccc2)cc(Cl)c(O)c1C,.,.,.,3.5µM
CCc1nn(CC(=O)NC2CC2)c(=O)c2cc3c(OC)cccc3n12,.,/,.,.
O=C1NC(c2ccccc2)=N/C1=C/c1ccco1,.,.,.,50µM
COc1ccc(-n2c(CCC(=O)O)ccc2-c2ccccc2)c(OC)c1,.,/,.,8.9µM
COC(Cn1c(-c2cccc(S(=O)(=O)N(C)C)c2)n[nH]c1=S)OC,.,.,.,.
O=C(NCC1Cc2cc(F)cc(-c3cccnc3)c2O1)c1cnn(-c2ccccc2)c1 (configuration not stated),/,/,.,/
Cc1ccc(NC(=O)/C(C#N)=C/c2cc(C)n(-c3ccc(Br)cc3)c2C)cc1C,?,/,?,.
Nc1c(N=Nc2ccc(-c3ccc(N=Nc4cc(S(=O)(=O)O)c5ccccc5c4N)cc3)cc2)cc(S(=O)(=O)O)c2ccccc12,.,/,/,/
Cc1cc2c(cc1C)N(C(=O)CCl)CCN2C(=O)CCl,.,.,8.9µM,/
COc1ccc2c(=O)c3c(=O)n(Cc4ccco4)c(-c4ccccc4)nc3oc2c1,.,.,.,32µM
COc1ccc(C(=O)NNc2ncnc3c2cnn3-c2cccc(Cl)c2)cc1OC,.,/,.,.
Cc1cc(Nc2ccccc2)n(-c2nc3ccccc3[nH]2)n1,.,35µM,.,.
CC(=O)c1c(C)oc2ccc(N(C(C)=O)S(=O)(=O)c3ccc(Br)cc3)cc12,.,.,?,/
NCC(c1ccccc1)c1c[nH]c2ccccc12 (configuration not stated),.,.,.,.
CCC1CN(CCNC(=O)c2cc3ccccc3oc2=O)Cc2cc(OC)ccc2O1 (configuration not stated),/,/,.,/
Cc1cccc(NC(=O)C2C3C=CC(O3)C2C(=O)O)c1 (configuration not stated),/,/,/,11µM
CCOC(=O)c1cccc(NC(=O)CC2C(=O)N(c3ccc(OC)cc3)C(=O)N2C2CCCC2)c1 (configuration not stated),.,/,.,.
CN(C)S(=O)(=O)c1ccc(C(=O)NCCN2C(=O)S/C(=C\c3cccnc3)C2=O)cc1,.,.,.,.
CCN(c1ccccc1C)S(=O)(=O)c1nnc(NC(=O)c2ccco2)s1,.,.,.,20µM!
OCCCNCc1cc2cc3c(cc2nc1N1CCN(c2cccc(Cl)c2)CC1)OCO3,/,/,.,/
N#CC(C#N)=Cc1ccc(OC(=O)c2ccccn2)cc1,.,.,.,8.9µM
O=C1NC(c2ccccc2Br)=N/C1=C\c1ccco1,.,?,.,40µM
SMILES,TbPYK inhibitor,RE007 growth inh,FMDV antiviral,Sm TGR inh
COc1cc(CCC(=O)Nc2ccc(S(=O)(=O)N3CCCC3)cc2)cc(OC)c1OC,.,.,.,.
O=C1CC(N2CCOCC2)C(=O)N1c1ccccc1Cl (configuration not stated),.,.,.,50µM
Cc1cccc(NC(=O)c2cc(-c3ccccn3)nc3ccccc23)c1C,.,.,14µM,.
Cc1ccccc1OCC(=O)Nc1ccc(C)c(S(=O)(=O)N2CCCCCC2)c1,.,.,.,.
Cc1ccc(C(C)CCN2CCC(n3nccc3NC(=O)c3ccccc3)CC2)o1 (configuration not stated),.,.,.,35µM
Cc1cccc(CN2CCc3c([nH]c4ccccc34)C2C(C)(C)C)n1 (configuration not stated),.,.,.,16µM
CCN(CC)S(=O)(=O)c1cccc(-c2n[nH]c(=S)n2CC(C)C)c1,8.91µM,.,.,.
CCc1cnc2c(c1SCC(=O)NCc1ccccc1)c(=O)n(C)c(=O)n2C,.,/,.,.
CC(=O)c1c(C)oc2ccc(N(C(C)=O)S(=O)(=O)c3ccc(Cl)c([N+](=O)[O-])c3)cc12,.,.,35µM,2.2µM
